This excerpt belongs to a sample that is enriched for hits.
Dicer processing = human Dicer pre-microRNA cleavage inhibition; 6% of 47,000 active; cat-ELCCA pre-miR-21 Dicer processing, chemiluminescence; hits give high values; z-score at 25 µM; in the data active = z-score above about 3, passing the limit was not always enough;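 note: plate controls were vehicle for no effect and no enzyme for full effect; higher signal means more uncleaved substrate so more Dicer inhibition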
* = called active by the depositor.

SMILES	Dicer processing
CCCc1cc(=O)oc2cc(OC(=O)N(C)C)ccc12	0.68
O=C(O)c1cn(Cc2ccc(Cl)cc2)c2ccccc12	0.07
CCOc1ccc(NC2=NCCS2)cc1	12.2
Cc1ccc(-c2nc(OC(=O)N(C)C)cc(C(F)(F)F)n2)cc1Cl	0.06
c1ccc(CNCCc2c[nH]c3ccccc23)cc1	3.24*
C=CCc1cc(C)cc(-n2nc3ccccc3n2)c1O	1.12
Cc1ccc(CN2CCN(C(C)C)CC2)cc1	2.86
CCCCCOc1ccc2c(c1)oc(=O)c1ccccc12	0.02
CC1CC2C/C(=N\O)CC1N(C)C2 (stereo not drawn)	-2.17
O=C(NC(=S)Nc1cc(C(F)(F)F)cc(C(F)(F)F)c1)Oc1ccccc1	-1.15
O=C(Cn1cc(C(=O)c2ccccc2)c2ccccc21)NCc1ccc2c(c1)OCO2	3.54*
N#Cc1ccc(NC(=O)c2c(F)cccc2F)cc1C(F)(F)F	1.27
CCC1C(C#N)=C(N)Oc2c1c(=O)oc1ccccc21 (stereo not drawn)	-0.66
CCc1ccc(CNCCc2ccc3c(c2)OCO3)cc1	0.83
c1cc2c(cc1CCNCc1ccc3c(c1)OCO3)OCO2	2.46
c1coc(CNCCc2ccc3c(c2)OCO3)c1	7.68*
CC(=O)Nc1ccc(C#N)c(C(F)(F)F)c1	5.62*
CSc1ccc(CN2CCN(Cc3ccc(Cl)cc3)CC2)cc1	0.08
COCCCn1c(OC(=O)N(C)C)c(C)c(C)nc1=S	-0.8
OC(CN1CC=C(c2ccccc2)CC1)C(F)(F)F (stereo not drawn)	1.11
CSC(=NCc1ccccc1Cl)N/C(N)=N\[N+](=O)[O-]	0.91
C=C(C)Cc1c(C)nc(SCC(=O)C(C)(C)C)nc1OC(=O)N(C)C	1.86
O=[N+]([O-])/C=C/c1ccc(Cl)cc1Cl	3.54*
Cc1ccc(NC2=NCCS2)cc1Cl	-1.09
CCOC(=O)C1=C(N)Oc2c(c(=O)oc3ccccc23)C1c1ccccc1 (stereo not drawn)	6.54
CC(=O)OC1CCC2C3C=CC4=CC(=O)C=CC4(C)C3CCC12C (stereo not drawn)	-0.23
S=C1NC2=C(CCc3ccccc32)C(c2cccnc2)N1 (stereo not drawn)	-0.78
COc1ccc(CSC2C(C(=O)NNC(=O)c3ccc(Cl)cc3Cl)C3CCN2CC3)cc1 (stereo not drawn)	-0.38
CNc1ccc(Br)cc1C(=O)c1ccc(Cl)cc1	-2.13

Screening data as filed in PubChem BioAssay.
